Results on 53 compounds are retold here after PubChem BioAssay AID1851 (National Center for Advancing Translational Sciences (NCATS), 2009).

One may read the AC50 as the concentration at which the activity in the assay is half-maximal.

SMILES strings stand for the structures. Screen size: about 16,000 compounds; about 2,600 (16%) were called active. Not shown: some 20% with an inconclusive outcome. Calls follow the shape of the dose curve; as a rule, active = well fitted curve in the direction sought with a large enough effect; inconclusive = small, poorly fitted or top-dose-only effect, or effect the other way; inactive = no such curve, though single readings can be large or run the other way. A selection follows.
% is scaled to controls: 0 for no effect and ±100 for the full control effect.

The target of this assay is Cytochrome P450 2D6 (Homo sapiens) (UniProt P10635). The experiment in a line: Cytochrome panel assay with activity outcomes. To be noted: recombinant CYP, pro-luciferin dealkylation, luminescence, p450-cyp2d6; series mostly up to 57.1 µM; activity, negative = inhibition: at the top concentration.
Sequence of Cytochrome P450 2D6 (Homo sapiens) (P10635 whole entry, looked up): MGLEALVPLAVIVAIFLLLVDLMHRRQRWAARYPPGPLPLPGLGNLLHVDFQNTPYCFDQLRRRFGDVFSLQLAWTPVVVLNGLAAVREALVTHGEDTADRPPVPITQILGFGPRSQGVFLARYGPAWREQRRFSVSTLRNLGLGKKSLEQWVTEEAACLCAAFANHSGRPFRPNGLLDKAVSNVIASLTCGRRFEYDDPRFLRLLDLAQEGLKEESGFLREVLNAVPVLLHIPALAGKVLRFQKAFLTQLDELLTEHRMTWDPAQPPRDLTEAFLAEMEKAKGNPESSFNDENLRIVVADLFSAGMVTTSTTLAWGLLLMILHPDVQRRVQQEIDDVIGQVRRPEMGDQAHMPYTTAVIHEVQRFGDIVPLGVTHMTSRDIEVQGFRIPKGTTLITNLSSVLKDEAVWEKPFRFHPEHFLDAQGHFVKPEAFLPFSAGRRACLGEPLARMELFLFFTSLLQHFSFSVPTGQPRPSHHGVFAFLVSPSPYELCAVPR
Turning to `NC(=O)c1ccc(NC(=O)C2CCCO2)cc1` (stereo not drawn), the “activity, negative = inhibition” value was -1.89% (inactive).

Regarding `COc1cccc(-c2cc(C(F)(F)F)nc(N3CCOCC3)n2)c1`, the “activity, negative = inhibition” value was -15% (inactive).

For the compound `CCOc1ccc2[nH]c(=O)c(CN(CCc3ccccc3)C(=O)N3CCOCC3)cc2c1`, the “activity, negative = inhibition” value is -16.1% (inactive).

Regarding `CC(C)N(CCNC(=O)C1CCC(=O)N1Cc1ccc(F)cc1)Cc1ccccc1` (stereo not drawn), the AC50 was 1.26 µM (active).

As to `Cc1noc(C)c1-c1nccc(N(C)C)n1`, the “activity, negative = inhibition” value is 9.87% (inactive).

For the compound `N#C/C(=N\O)c1nc(-c2ccccc2)cs1`, the “activity, negative = inhibition” value is 1.46% (inactive).

As for `C[N+]1(C)CCc2cc3c(cc2[C@@H]1[C@@H]1C(=O)Oc2c1ccc1c2OCO1)OCO3`, the AC50 was 12.6 µM (active).

`Cc1nc(NC(=O)c2ccccc2)sc1-c1csc(Nc2ccc(Cl)cc2)n1`: the “activity, negative = inhibition” value was -21.7% (inactive).

Regarding `COc1cc2cc3c(N)c(C(=O)Nc4sc(C)c(C)c4C#N)sc3nc2cc1OC`, the “activity, negative = inhibition” value is -0.0904% (inactive).

In the case of `NNC(=O)CNc1cccc(Br)c1`, the “activity, negative = inhibition” value was -9.21% [at 11.4 µM] (inactive).

As to `CCOC(=O)C1=C(COc2ccc(F)cc2Cl)NC(=O)NC1c1cc(C)ccc1C` (stereo not drawn), the “activity, negative = inhibition” value was -19.5% (inactive).

With `CC(C)c1ccc(N(C(=O)C(F)(F)F)C(C(=O)NC2CCCCC2)c2ccncc2)cc1` (stereo not drawn), the “activity, negative = inhibition” value is 22.5% (inactive).

For the compound `CC(C)NC1(C(N)=O)CCN(Cc2ccccc2)CC1`, the half-maximal activity concentration (AC50) is 0.631 µM (active).

As to `CCN1C(=O)C=CC1=O`, the “activity, negative = inhibition” value is 0.254% (inactive).

Regarding `CN(C)C[C@H]1CCC[C@@H](CN(C)C)C1=O`, the activity, negative = inhibition is -1.21% [at 11.4 µM] (inactive).

On to `COc1ccc(OC)c(C(=O)CSc2nnc(Cc3cccs3)n2CCc2ccccc2)c1`, for which the half-maximal activity concentration (AC50) was 5.62 µM (active).

For `CC(C)(C)c1ccc(C(=O)c2c[nH]c(C(=O)NCCCn3ccnc3)c2)cc1`, the concentration at half-maximal activity (AC50) was 5.01 µM (active).

Regarding `N#Cc1cccc(NC(=O)N2CC3(CCN(C(=O)c4ccco4)CC3)C2)c1`, the “activity, negative = inhibition” value is -5.53% (inactive).

For the compound `COc1ccccc1CN1CCCC2(CCN(C(=O)c3ccncc3)CC2)C1`, the AC50 was 3.16 µM (active).

As for `Cc1cc2ncn(/N=C/c3ccc([N+](=O)[O-])o3)c2cc1C`, the “activity, negative = inhibition” value was -17.6% (inactive).

With `CS(=O)(=O)Nc1cccc(-c2ccc3ncnc(NC4CCNCC4)c3c2)c1`, the “activity, negative = inhibition” value is -5.14% (inactive).

Turning to `COc1ccc(C2C(C(=O)N3CCOCC3)CCC(=O)N2c2ccc(OC)cc2)cc1` (stereo not drawn), the “activity, negative = inhibition” value was 8.66% (inactive).

In the case of `Cc1cc(C)n(-c2nc(NCC(C)O)c3c4c(sc3n2)COC(C)(C)C4)n1` (stereo not drawn), the “activity, negative = inhibition” value is -1.92% (inactive).

With `COc1ccc2c(c1)c(=O)oc1c(C)c(OCC(=O)N3CCc4ccccc4C3)ccc12`, the “activity, negative = inhibition” value was -30.9% (inactive).

Consider `COc1ccc(N2CCN(CCNC(=O)c3c(C)cc(=O)oc3C)CC2)cc1`, for which the “activity, negative = inhibition” value is 2.34% (inactive).

For `COc1cccc(/C=N/n2nnc3c(cnn3-c3ccccc3)c2=O)c1`, the “activity, negative = inhibition” value is 11% (inactive).

As to `COc1ccc(CNc2ccnc(-c3ccc(C(=O)N(C)C)cc3)n2)c(OC)c1`, the “activity, negative = inhibition” value was -5.55% (inactive).

As to `COc1ccc(CNCCC(c2ccc(OC(C)C)cc2)C(C)C)cc1OC` (stereo not drawn), the half-maximal activity concentration (AC50) is 0.251 µM (active).

Consider `O=c1cc(CF)[nH]c(=S)[nH]1`, for which the activity, negative = inhibition was 11.9% [at 11.4 µM] (inactive).

Consider `Cc1ccc(-c2c(C)sc(NC(=O)C3C4CCC(O4)C3C(=O)O)c2C(=O)OC(C)C)cc1` (stereo not drawn), for which the “activity, negative = inhibition” value is -5.58% (inactive).

Turning to `COc1ccc(C(=O)N2CCC3(CCCN(C)C3)CC2)cc1`, the “activity, negative = inhibition” value is 3.52% (inactive).

On to `CCCC[C@@H]1C[C@H]1C(NC(=O)Cc1ccccc1)c1ccc(-c2ccccc2)cc1` (stereo partly drawn), for which the “activity, negative = inhibition” value is -5.89% (inactive).

Regarding `Cc1cc(Cc2c(C)c(C)c(Cc3cc(C)cc(C(C)(C)C)c3O)c(C)c2C)c(O)c(C(C)(C)C)c1`, the “activity, negative = inhibition” value is 12% [at 11.4 µM] (inactive).

For the compound `Clc1ccccc1C(Nc1ncccn1)Nc1ncccn1`, the activity, negative = inhibition was 1.87% [at 11.4 µM] (inactive).

Regarding `CC(=O)Nc1c(C)nn(-c2ccc(C)c(C)c2)c1C`, the “activity, negative = inhibition” value is -12.7% (inactive).

On to `COc1ccccc1NC(=O)c1sc2ncn(Cc3ccccc3C)c(=O)c2c1C`, for which the “activity, negative = inhibition” value was -8.04% (inactive).

`COC(=O)c1[nH]c2cc(OC)ccc2c1NC(=O)c1nonc1C`: the “activity, negative = inhibition” value was 21.6% (inactive).

Turning to `COc1ccc2[nH]cc(CCNc3ncnc4ccc(-c5ccccc5CN(C)C)cc34)c2c1`, the half-maximal activity concentration (AC50) was 10 µM (active).

On to `NC(=O)NC(=O)Nc1ccccc1Cl`, for which the “activity, negative = inhibition” value was -2.82% (inactive).

`Cc1cc(C(F)(F)F)nn1CC(=O)Nc1cccnc1`: the AC50 is 12.6 µM (active).

As for `CCOP(=O)(OCC)c1nc(/C=C/c2ccccc2)oc1NCc1ccccc1`, the “activity, negative = inhibition” value was -19.8% (inactive).

Take `CC(C)Nc1cc(C(F)(F)F)nc(-c2ccccn2)n1`: the “activity, negative = inhibition” value was 14.4% (inactive).

As to `CCNc1ncc2ncc(=O)n(C3CC3)c2n1`, the “activity, negative = inhibition” value was -4.43% (inactive).

Regarding `CC(=O)/C=C/c1ccc2ccccc2n1`, the “activity, negative = inhibition” value is -25.2% (inactive).

`N#Cc1c(NC(=O)C2CC(c3ccccc3Cl)=NO2)sc2c1CCC2` (stereo not drawn): the “activity, negative = inhibition” value was 13% (inactive).

In the case of `CC(=O)OCC(=O)[C@@]1(O)CC[C@@H]2[C@H]3CCC4=CC(=O)C=C[C@]4(C)[C@]3(F)[C@@H](O)C[C@@]21C`, the activity, negative = inhibition is -1.72% [at 25.6 µM] (inactive).

In the case of `C=CCn1c(SCC(=O)NC2CCCCC2)nnc1C1CCCCC1`, the “activity, negative = inhibition” value was -0.906% (inactive).

As to `NS(=O)(=O)c1cc(C(=O)O)cc(N2CCCC2)c1Oc1ccccc1`, the activity, negative = inhibition is 1.59% [at 25.6 µM] (inactive).

Consider `C/C(N)=C(/C#N)C(=O)CSc1nnc(COc2cc(C)ccc2C)o1`, for which the “activity, negative = inhibition” value was 0.41% (inactive).

Regarding `Cc1nnc(-c2cnn(-c3ccccc3)c2N)n1Cc1ccncc1`, the “activity, negative = inhibition” value was 22.1% (inactive).

As to `CCC(=O)NC(=S)N1CCN(c2ccc([N+](=O)[O-])cc2Cl)CC1`, the “activity, negative = inhibition” value was -14.4% (inactive).

With `CCc1ccc(-c2csc(NC(=O)C3CCCO3)c2C(=O)OC(C)C)cc1` (stereo not drawn), the “activity, negative = inhibition” value was -13.9% (inactive).

Take `Cc1cccc(NC(=S)N(CCc2nc3cc(C)c(C)cc3[nH]2)Cc2cccnc2)c1`: the AC50 was 3.16 µM (active).
